From PubChem BioAssay (Tox21)
Results filed as inconclusive are left out. Active and inactive are the calls of the source. The call rests on the fitted dose curve.

Each compound was assayed against Vitamin D3 receptor (Homo sapiens) (UniProt P11473) (assay: qHTS assay to identify small molecule agonists of the vitamin D receptor (VDR) signaling pathway (AID 743222)). Conditions: HEK293T VDR-UAS-bla, beta-lactamase FRET ratio, 16 h; series mostly up to 63.5 µM; activation: at the top concentration.
Vitamin D3 receptor (Homo sapiens), sequence (P11473 whole entry, looked up): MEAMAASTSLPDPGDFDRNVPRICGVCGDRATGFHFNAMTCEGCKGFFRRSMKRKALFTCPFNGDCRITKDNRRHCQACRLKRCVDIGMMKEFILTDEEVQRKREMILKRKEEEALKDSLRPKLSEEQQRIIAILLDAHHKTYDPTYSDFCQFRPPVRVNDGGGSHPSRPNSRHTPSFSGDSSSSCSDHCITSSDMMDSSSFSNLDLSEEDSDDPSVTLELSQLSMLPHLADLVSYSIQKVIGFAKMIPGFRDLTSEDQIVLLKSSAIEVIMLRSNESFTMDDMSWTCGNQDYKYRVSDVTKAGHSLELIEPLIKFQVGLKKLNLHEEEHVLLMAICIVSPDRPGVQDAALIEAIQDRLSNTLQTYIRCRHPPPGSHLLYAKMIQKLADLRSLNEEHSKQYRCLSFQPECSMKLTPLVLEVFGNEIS
In short: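 VDR-bla cells plated 4 h at 37 C, then exposed to compounds for 16 h at 37 C. Beta-lactamase reporter activity measured by fluorescence after 2 h room-temperature loading with LiveBLAzer B/G FRET substrate.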
On the % scale 0 is the no-effect control and ±100 the full control effect.

SMILES	activation
Nc1ccc(S(=O)(=O)Nc2ccccn2)cc1	-2.56% (inactive)
OC[C@@H](O)[C@H](O)[C@@H](O)[C@@H](O)CO	6.2% (inactive)
CCCCCC(=O)OCC	0.165% (inactive)
Cc1cc(C)cc([N+](=O)[O-])c1	-1.03% [at 81.1 µM] (inactive)
FC(F)(F)/C(=N\OCC1OCCO1)c1ccc(Cl)cc1	-1.73% (inactive)
C=CCOc1c(Br)cc(Br)cc1Br	9.15% (inactive)
CC(C)=CC(C)(C)C	10.5% (inactive)
O=C1OC(=O)c2cc(Oc3ccc4c(c3)C(=O)OC4=O)ccc21	11.3% (inactive)
NS(=O)(=O)c1cc2c(cc1Cl)NC(C(Cl)Cl)NS2(=O)=O (stereo unspecified)	4.91% (inactive)
CC(C)CCC(=O)CCC(C)C	4.49% (inactive)
CNC(=O)NC	3.59% [at 81.1 µM] (inactive)
OCCCCCCCl	-4.18% [at 81.1 µM] (inactive)
C=CCOc1cc(Cl)ccc1C(=O)NCCN(CC)CC	-0.92% (inactive)
CCOC(=O)CCCCCCCCC(=O)OCC	4.12% (inactive)
CCOC(=O)OCC/C(SC(=O)OCC)=C(\C)N(C=O)Cc1cnc(C)nc1N	0.699% (inactive)
C=CCCCCCCCCCCC	-2.3% [at 6.01 µM] (inactive)
CC(=O)Nc1ncc([N+](=O)[O-])s1	3.51% (inactive)
Cc1c(C(C)C)c(=O)n(-c2ccccc2)n1C	9.27% (inactive)
Nc1ccc(C(=O)OCC(O)CO)cc1 (stereo unspecified)	0.183% (inactive)
CC(=O)OC(C)c1ccccc1 (stereo unspecified)	0.571% (inactive)
FC(F)(F)c1ccc(Cl)cc1Cl	-6.14% (inactive)
CCOC(=O)CCc1ccccc1	6.85% (inactive)
CN=C(NC#N)NCCSCc1csc(N=C(N)N)n1	7.79% (inactive)
CCOc1ccc(NC(=O)OC(C)C)cc1OCC	7.12% (inactive)
Cc1ccc(S(=O)(=O)NC(=O)NC2CCCCCCC2)cc1	8.84% (inactive)
NS(=O)(=O)c1cc2c(cc1Cl)NC(CC1CCCC1)NS2(=O)=O (stereo unspecified)	3.4% (inactive)
